Only some compounds are listed: those with a hit (about 1.2% of all), similar ones and a draw of the others.
Pin1 inhibitor: inhibitors of human Pin1. Pin1 FP peptide displacement, HiFluor488, 10 min. actives 0.009% (n = 390,000). AID 504891. Q13526. Potency, µM (doses to about 115 µM), inactives show top-dose activity, negative = inhibition, most hits filed as inhibitors; active means well fitted inhibition curve with a large enough effect in the polarisation, with a control signal flat, not every such curve was filed as active; inconclusive means small, poorly fitted or top-dose-only effect, or effect the other way, or a change in a side signal; inactive means no such curve, though single readings can be large or run the other way; the % refers to the polarisation; further: potency means the concentration at half of the fitted maximal effect
Target sequence (Q13526 whole entry, looked up): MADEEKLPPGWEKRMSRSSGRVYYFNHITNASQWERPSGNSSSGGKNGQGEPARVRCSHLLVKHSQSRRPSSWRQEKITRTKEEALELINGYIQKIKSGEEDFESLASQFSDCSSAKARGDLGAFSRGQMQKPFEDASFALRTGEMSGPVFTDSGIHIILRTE
KCNH2 WT inh: blocks the wildtype human KCNH2 potassium channel | Q12809 | U2OS, BacMam KCNH2, thallium flux FluxOr; stronger effect = lower value | activity change, % at 1.84 µM | actives 0.37% (n = 340,000) | AID 720551;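 active means maximum activity change below -70%; inconclusive means maximum activity change between -70% and -50%; inactive means maximum activity change above -50%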
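U2OS cells transduced with wild-type KCNH2 virus are loaded with FluxOr dye for 45 min, and thallium flux is measured in kinetic reads before and after stimulation buffer. Rate constants are normalized to DMSO controls.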
GCN5L2 inh: blocks human GCN5L2 histone acetyltransferase | Q92830 | GCN5L2 HAT assay, ThioGlo1 CoA-SH fluorescence | Potency, µM (titrated, usually from 58.9 µM), for the others: top-dose activity change, negative = inhibition, hits mostly inhibitors | actives 0.21% (n = 390,000) | AID 504327; further: potency means the concentration at half of the fitted maximal effect
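Compounds, pin-transferred from DMSO stocks, meet 20nM GCN5L2 for 15 min before the reaction begins with H3(1-25) peptide (75uM) and acetyl-CoA (70uM). Thiol-reactive ThioGlo1 reports CoA release over 20 min at room temperature.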
KCNH2 3.1 block: KCNH2 3.1 (human) potassium channel inhibition | activity change, % (tested at about 1.8 µM) | actives 0.95% (n = 340,000) | U2OS KCNH2 3.1, thallium flux FluxOr; stronger effect = lower value | AID 720553;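 active means maximum activity change below -70%; inconclusive means maximum activity change from -70% to -50%; inactive means maximum activity change above -50%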;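 further: thallium influx rate constant from kinetic fluorescence after stimulation buffer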
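We transduce U2OS cells with the mutant 3.1 virus, culture them overnight, load FluxOr with Red40 quencher for 45 min, then add stimulation buffer and read kinetically for 2 min to derive a normalized rate constant.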
RGS4 inhibitor: blocks human RGS4-accelerated GTP hydrolysis. Transcreener GDP fluorescence polarization, RGS4-accelerated GTP hydrolysis. Potency, µM (titrated, usually from 114 µM), without a hit: at the top dose activity change, negative = inhibition, most hits filed as inhibitors. actives 0.039% (n = 390,000). AID 504845; further: potency means the concentration at half of the fitted maximal effect; nearly all actives have a fitted effect of over 75% in size
Target sequence (P49798 whole entry, looked up): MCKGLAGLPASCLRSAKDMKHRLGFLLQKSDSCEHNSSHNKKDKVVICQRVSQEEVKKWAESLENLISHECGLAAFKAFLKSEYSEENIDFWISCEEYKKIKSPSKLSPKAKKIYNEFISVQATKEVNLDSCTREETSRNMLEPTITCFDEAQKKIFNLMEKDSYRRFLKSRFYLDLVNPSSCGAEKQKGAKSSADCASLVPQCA
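MLSMR compounds (23 nl, pin-transferred) preincubated 10 min at room temperature with a 500nM (2x) first reagent, then RGS4 at 900nM (2x) plus Transcreener GDP mix added; fluorescence polarization (620/688 nm) read before and after 90 min at 30 °C.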
PGK inhibitor: T. brucei PGK inhibition; actives 0.043% (n = 380,000); AID 602233; Potency, µM (titrated, usually from 57.5 µM), for the others: at the top dose activity change, negative = inhibition, hits mostly inhibitors; PGK/GAPDH coupled, Kinase-Glo luminescence, 60 min; further: potency means the concentration at half of the fitted maximal effect; nearly all actives have a fitted effect of over 60% in size
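Recombinant glycosomal PGK reaction used 1,3-bisphosphoglycerate generated in-well by GAPDH (100nM final) in 100mM TEA pH 7.6, 5mM MgCl2, 0.01% Tween-20. After 60 minutes at room temperature, ATP was read by Kinase-Glo Plus luminescence end-point.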
An asterisk follows results filed as active; i = inactive; ? = inconclusive; . = not tested or not shown; [ ] = dose if it differs, or a comment. Unless noted, the call rests on the fitted dose curve; in most records, active means well fitted curve in the direction sought with a large enough effect; inconclusive means small, poorly fitted or top-dose-only effect, or another doubt; inactive means no such curve, though single readings can be large; an effect the other way counts as inactive or inconclusive. On the % scale 0 is the no-effect control and ±100 the full control effect.

SMILES	Pin1 inhibitor	KCNH2 WT inh	GCN5L2 inh	KCNH2 3.1 block	RGS4 inhibitor	PGK inhibitor
O=C(CN1C(=O)CC(c2ccco2)Sc2ccccc21)Nc1ccc(OC(F)(F)F)cc1 (configuration not stated)	-17%	.	-9%	.	2%	-9%
N#Cc1cccc(NC(=O)N2CC3(CCN(C(=O)c4cc(C(F)(F)F)cc(C(F)(F)F)c4)CC3)C2)c1	.	.	-1%	.	.	.
COc1ccccc1CN1CCNC(=O)C1=O	2%	.	-6%	.	-11%	5%
CCOC(=O)CSc1nc2c(sc3ccccc32)c(=O)n1Cc1ccc(OC)cc1	11%	.	1%	.	16%	-3%
Cn1nc(-c2ccc(Cl)cc2)c2cc(C(=O)N3CCCC3)sc21	-2%	-143*	-17%	-209*	-19%	-5%
Cc1nnsc1NC(=O)OCc1ccc(Cl)cc1Cl	0%	-15	11µM*	-10	2%	-5%
CCOC(=O)c1c(-n2cnnn2)sc2c1CCCC2	-4%	9	-8%	-4	-8%	6%
Cc1ccc(OCC(=O)Nc2sc3c(c2C(N)=O)CCCC3)c(C(C)(C)C)c1	-1%	.	-14%	.	-17%	.
CN(C1=C(NC(=O)c2ccc(Cl)cc2)C(=O)c2ccccc2C1=O)c1ccccc1	0%	-153*	-5%	-98*	-13%	-5%
Cc1c(NC2=CC(=O)CC(C)(C)C2)ccc([N+](=O)[O-])c1C	-1%	1	-3%	-104*	11%	10%
O=C(c1cn(-c2ccccc2)nc1-c1ccccc1)N1CCOCC1	1%	-26	-2%	-10	-22%[56.9 µM]	-4%
CC1CCN(c2ccc(NC(=S)NC(=O)c3ccco3)cc2)CC1	-9%	-25	22µM*	-1	-17%	-9%
O=C(Nc1ccccc1Cl)c1ccc(Cl)cc1Cl	-2%	-13	-17%	-72*	12%	6%
O=C(Cc1ccccc1)Nc1nc(-c2ccc(F)c(F)c2)cs1	1%	-2	-5%	12	20%	-6%
COc1cccc(CNCc2c(C(=O)O)c(C)n(Cc3ccc(F)cc3Cl)c2C)c1OC	-8%	.	1%	.	-10%	i
COC(=O)c1sc(S(=O)(=O)N2CCCCC2)c(C(=O)OC)c1C	7%	-1	-3%	-187*	7%	i
Cc1ccc(-c2c3c(=O)n(C)c(=O)n(C)c3c3c(C(F)(F)F)nc4ccccc4n23)cc1	?	.	-12%	.	-1%	-7%
COc1ccc(NC(=O)c2c(C(=O)Nc3ccccc3)sc3nc(C)cc(=O)n23)cc1	2%	.	-2%	.	-6%	12%
COc1ccc(NC(=O)c2cc(S(=O)(=O)N3CCCCCC3)cn2C)cc1Cl	12%	.	-2%	.	-4%	3%
O=C(N/N=C/c1cc(Cl)cc([N+](=O)[O-])c1O)NC12CC3CC(CC(C3)C1)C2	.	-6	?	1	-10%	11µM*
Nc1nc2ccc([N+](=O)[O-])cc2[nH]1	-7%	3	-4%	2	7%	-9%
